Screens deposited in PubChem BioAssay by several laboratories.
This is a sample that favours compounds with a hit; in the whole collection about 32% have one here.
CYP2C9 inhib – inhibitors of human CYP2C9; CYP2C9 Supersomes, luciferin-H conversion, luminescence; inhibition, % at 5 µM; 20% of 96,000 active;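 active = blocking of liver enzyme CYP2C9 beyond about 50% at 5 µM, limit read from the data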
PostGolgi yeast – growth inhibition of a yeast mutant, post-Golgi transport screen | post-Golgi transport phenotypic cell assay | inhibition, % at 10 µM | 0.9% of 98,000 active;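 note: yeast cells grown in 1536-well plates; yeast grown about 18 h at 30C before absorbance read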
CYP2C19 activ – increases human CYP2C19 enzyme activity; recombinant CYP2C19, luciferin-H EGE luminescence; active compounds read high; 0 = fully inhibited enzyme, 1 = untreated enzyme; activation factor at 5 µM; 96,000 tested, under 10 active; AID 1025;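 active = activation factor of at least 2 at 5 µM in the primary screen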;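 note: 0 = wells with 2.5 mM tranylcypromine and 1 = vehicle-only wells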
Target sequence (P33261 whole entry, looked up): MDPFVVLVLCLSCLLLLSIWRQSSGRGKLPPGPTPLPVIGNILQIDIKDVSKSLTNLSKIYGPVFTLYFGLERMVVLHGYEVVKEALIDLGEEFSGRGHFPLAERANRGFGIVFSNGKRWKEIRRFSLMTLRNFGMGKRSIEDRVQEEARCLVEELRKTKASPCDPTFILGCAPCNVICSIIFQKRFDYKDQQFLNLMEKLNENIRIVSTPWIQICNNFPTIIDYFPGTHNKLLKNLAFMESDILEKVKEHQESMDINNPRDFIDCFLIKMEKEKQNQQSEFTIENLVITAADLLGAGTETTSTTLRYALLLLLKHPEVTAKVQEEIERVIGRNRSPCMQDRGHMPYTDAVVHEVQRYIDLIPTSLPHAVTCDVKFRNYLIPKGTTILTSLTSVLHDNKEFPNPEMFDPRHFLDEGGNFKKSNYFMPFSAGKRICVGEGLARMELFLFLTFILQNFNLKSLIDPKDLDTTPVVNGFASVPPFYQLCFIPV
PostGolgi ctrl – inhibits growth of the yeast control strain; inhibition, % at 10 µM; AID 738; 5% of 98,000 active; efflux-deficient yeast background strain, growth absorbance A615, 16 h
CYP2C9 act – activators of human CYP2C9; activation factor at 5 µM; recombinant CYP2C9, luciferin-H conversion, luminescence; active compounds read high; factor 1 = untreated enzyme, 0 = blocked; 1.4% of 96,000 active; P11712; AID 1024;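 active = activation factor of 2 or more for CYP2C9 at a 5 µM dose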;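 note: 0 = sulfaphenazole-blocked wells and 1 = vehicle-only wells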
CYP2C19 inhib – human CYP2C19 inhibition. CYP2C19 Supersomes, luciferin-H EGE luminescence, 30 min. 21% of 96,000 active. inhibition, % at 5 µM;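 active = CYP2C19 inhibition above a set limit at 5 µM in the primary screen, cut at about 50% in these data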;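 note: plate controls were negative control wells for no effect and 2.5 mM tranylcypromine positive control for full effect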
Active calls of the source: *; . = no result shown. Cut-off read from the data, not from the text of the source, unless noted: active = inhibition above about 30%; inactive = the rest.

SMILES	CYP2C9 inhib	PostGolgi yeast	CYP2C19 activ	PostGolgi ctrl	CYP2C9 act	CYP2C19 inhib
O=C(CCS(=O)(=O)Cc1ccccc1)Nc1nc2c(s1)CCCC2	20	0	0.8	-3	0.8	15
CC(=O)NC(CCS(C)(=O)=O)C(=O)Nc1c(C)cccc1C (stereo not given)	-10	-18	1.2	3	1.1	-15
CCn1cc(C(=O)N2CCN(Cc3ccc4c(c3)OCO4)CC2)c(=O)c2ccc(C)nc21	2	-8	1	0	1	-4
CCOC(=O)C1=C(C)NC(C)=C(C(=O)OCC)C1C(=O)OCC(=O)N1c2ccccc2CC1C (stereo not given)	100*	2	0.1	3	0	93*
CC1(C)CC(=O)C(C=NCCN2CCN(C(=S)Nc3ccccc3)CC2)=C(O)C1	8	8	0.7	1	0.9	32
COc1ccccc1NC(=O)c1ccccc1NC(=O)c1cc(Cl)ccc1NC(=O)c1ccco1	25	0	1	13	0.7	4
COc1ccc(CC(=O)N2CCN(c3ccccn3)CC2)cc1	.	2	.	2	.	.
CCOC(=O)Cc1[nH]nc2c1C(C1C=CCCC1)C(C#N)=C(N)O2 (stereo not given)	71*	-8	0.1	11	0.3	87*
CCn1c(SCc2nc3ccccc3[nH]2)nnc1-c1cccs1	33	3	0	0	0.7	99*
COc1cc(C(=O)N(Cc2cccnc2)Cc2cc3cc4c(cc3[nH]c2=O)OCCO4)cc(OC)c1OC	44	-6	1	15	0.6	1
Clc1cccc(CSc2nnc(-c3cccnc3)n2Cc2ccco2)c1	65*	-1	0.2	6	0.4	81*
O=C(CCNS(=O)(=O)c1ccc(Br)cc1)NCc1ccc2c(c1)OCO2	-6	2	0.8	-1	1.1	22
Cc1nc(CNS(=O)(=O)c2ccc3ccccc3c2)cs1	-101	3	0.5	12	2*	45
CCOc1ccc(N(CC(=O)N2CCCC2)S(=O)(=O)c2c(C)noc2C)cc1	6	2	0.6	12	0.9	44
c1ccc2c(c1)ncn2CCn1cnc2ccccc21	6	.	1	.	0.9	0
Cc1ccc(S(=O)(=O)N/N=C\C=C\c2ccccc2)cc1	84*	-7	0.8	4	0.2	17
O=C(CN1CCN(S(=O)(=O)c2ccc(Br)cc2)CC1)Nc1ccc2c(c1)OCO2	63*	-1	0.2	0	0.4	81*
COc1ccc(-c2cc(C(=O)Nc3c(C)nn(Cc4ccc(Cl)cc4)c3C)no2)cc1	50	-2	0.5	-2	0.5	51*
CCn1c(CSc2nc3ccccc3s2)nnc1SCC(=O)NCC(=O)OC	25	0	0.8	6	0.8	25
Cn1c(SCc2ccc(Br)cc2)nnc1-c1ccncc1	75*	3	0.1	4	0.3	94*
C(=N\n1cnnc1)/c1cccc(OCCOc2ccccc2)c1	21	6	0.2	6	0.8	80*
COc1cccc(C(=O)COC(=O)C(C)N2C(=O)C3C4C=CC(C4)C3C2=O)c1 (stereo not given)	33	-4	0.7	7	0.7	30
O=S(=O)(c1ccc(Oc2ccc(Br)cc2F)nc1)N1CCCCC1	.	0	.	37*	.	.
COCc1c(C(=O)OCC(=O)N2c3ccccc3CC2C)oc2ccccc12 (stereo not given)	-8	24	0.5	-2	1.1	53*
Cc1cc(Nc2ncc(Cl)cc2Cl)n[nH]1	6	-4	0.3	3	0.9	71*
SMILES	CYP2C9 inhib	PostGolgi yeast	CYP2C19 activ	PostGolgi ctrl	CYP2C9 act	CYP2C19 inhib
O=C(CSc1nnnn1-c1cccc2ccccc12)N1CCOCC1	-195	-5	0.9	4	2.9*	13
COC(=O)c1ccccc1NC(=O)c1cc(-c2cccs2)on1	-103	-7	1	14	2*	-2
CC(C)Oc1ccc(C(=O)N/N=C/c2ccc(-c3ccc(S(=O)(=O)Nc4ncccn4)cc3)o2)cc1	84*	8	0.8	4	0.2	19
Cn1c(Sc2ccccc2Cl)c(C=O)c2ccccc21	36	5	0.6	13	0.6	40
O=C(c1cccs1)N1CCc2c([nH]c3ccccc23)C1c1ccc(Cl)cc1 (stereo not given)	51*	1	0.8	30*	0.5	23
C=CCOc1ccc(CNc2nn[nH]n2)cc1OC	18	-1	0.2	21	0.8	81*
COc1ccc(C(CC(=O)NCCCN2CCOCC2)NS(=O)(=O)c2ccc(C)cc2)cc1 (stereo not given)	-12	5	1.1	2	1.1	-11
CCC(Sc1nnnn1-c1ccccc1)C(=O)NC(C)c1ccccc1 (stereo not given)	44	2	0.3	13	0.6	74*
COc1ccc(C2=NOC(C(=O)NC3CCCCC3)C2)cc1OC (stereo not given)	-83	-12	0.8	3	1.8	22
O=C(NCCCN1CCOCC1)c1cc2ccccc2o1	7	14	0.8	2	0.9	25
CC(C)N1C(=O)C2C(C(=O)NCc3ccccc3)C3C=CC2(O3)C1C(=O)NC(C)(C)C (stereo not given)	6	6	1	42*	0.9	2
C=CCn1c(=O)/c(=C2/SC(C)=C(C)N2CC)s/c1=C1/C(=O)N(CC)C(=S)N1c1ccccc1	-28	1	1.3	8	1.3	-28
COc1ccc(CNC(=O)COC(=O)c2cnccn2)cc1	21	1	0.4	6	0.8	64*
CCCCN1CNC(=S)N(c2cc(C)ccc2C)C1	9	0	0.3	2	0.9	72*
CCCCOC(=O)C(C)Nc1n[nH]c(=O)[nH]c1=O (stereo not given)	-6	-4	1.2	6	1.1	-20
CC1Cc2nc(SCC(=O)Nc3ccc(F)cc3F)n(C)c(=O)c2S1 (stereo not given)	53*	.	0.7	.	0.5	27
CCCNC(=S)Nc1ccc(Br)cc1	30	-4	0.6	6	0.7	44
CC(C)(C)c1ccc(OC(=O)Cn2c(C(F)(F)F)nc3ccccc32)cc1	16	-4	0.9	0	0.8	9
Cc1ccc(C)c(NS(=O)(=O)c2ccc(OCC(=O)N3CCOCC3)cc2)c1	.	-2	.	6	.	.
Cc1noc(C)c1S(=O)(=O)N(CC(=O)N1CCn2c1nc1ccccc12)c1ccc(C(C)C)cc1	87*	-4	0.4	12	0.1	58*
Cc1cc(NC(=O)CSc2ccc3nnc(-c4ccc(F)cc4)n3n2)no1	33	1	1	9	0.7	-1
CSc1oc(-c2ccco2)nc1S(=O)(=O)c1ccc(F)cc1	.	-6	.	4	.	.
O=C1Nc2ccc([N+](=O)[O-])cc2C1(O)N1CCCCC1 (stereo not given)	24	-7	0.8	22	0.8	18
Cc1cccc(N(CC(=O)NCCC2=CCCCC2)S(C)(=O)=O)c1C	95*	-2	0.4	5	0	56*
CC(=O)Nc1nc(CC(C)C)cc(-c2ccco2)c1C#N	1	1	1.1	6	1	-11
